This passage reports inhibition results from PubChem BioAssay AID449762 (Southern Research Specialized Biocontainment Screening …, 2010).

Several values for one entry are separate records, joined by “and”; a condition that tells them apart may be missing. Equal values may be shown once. About 1,900 (0.58%) of roughly 330,000 compounds were called active. Inconclusive results (about 4%) are left out. Only a sample is shown. Entries with a potency or affinity are not part of this list. Values without a mark were called inactive. No stated cut-off is given here; in the data, inconclusive means inhibition above about 70% without an active follow-up result; inactive means below that.

As usually defined, the inhibition is the relative decrease from the control value, in per cent.

The assay can be described thus: M. tuberculosis growth inhibition, HTS (AID 449762).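 Further: bacterial growth assessed after seven days of incubation.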 The note with it: M. tuberculosis H37Rv growth inhibition, 7H9 media; at 25 µM; hits give high values.
In the case of `Cc1ccccc1C(=O)N1CCC(C(=O)Nc2nccs2)CC1`, the inhibition is -0.78%.
For the compound `CC(=O)N1CCN(C(=O)CN2C(=O)NC(C)(c3ccc4ccccc4c3)C2=O)CC1` (stereo not given), the inhibition is 6.21%.
`Cc1ccc(CNCC(=O)Nc2ccc(C)cc2Br)cc1`: the inhibition is 2.37%.
Then `S=C(Nc1cccc(Cl)c1)Nc1cccc2cnccc12`, with 10%.
Regarding `Cc1ccc(NC(=S)Nc2cccc3cnccc23)cc1`, the inhibition is 1.12%.
For `COC(=O)c1cc(C)sc1NC(=O)CN1CCN(C(=O)c2ccco2)CC1` the value was -5.56%; for `CCOC(=O)c1cc(C)sc1NC(=O)CN1CCN(C(=O)c2ccco2)CC1`, 17%.
For `CCCn1nc(C(=O)NNC(=O)c2cc(S(=O)(=O)NC)ccc2Br)c2ccccc2c1=O` the value was -2.51%; for `COC(=O)c1ccc([C@H]2CC(=O)O2)cc1`, -4.85%.
For `O=C(N/N=C/c1ccccn1)c1ccc(NC(=O)c2ccc(F)cc2)cc1` the value was 2.56%; for `O=C(CSCc1ccc([N+](=O)[O-])cc1)N/N=C/c1cccnc1`, 3.16%.
With `COc1ccc(/C=N/NC(=O)CSCc2ccc([N+](=O)[O-])cc2)cc1OC`, the inhibition was -9.89%.
Then `COc1cc(C(=O)OCC#N)ccc1OCc1c(C)noc1C`, with 9.39%.
Consider `CCOc1cc(NCc2ccccc2)c2ncn(C(C)C)c2c1`, for which the inhibition was 67.6%.
Turning to `COc1cc(NCc2ccccc2)c2ncn(C(C)C)c2c1`, the inhibition is 1.58%.
As to `COc1ccccc1CNC(=O)C(CCSC)NS(=O)(=O)c1ccc2c(c1)oc(=O)n2C` (stereo not given), the inhibition was 3.84%.
As to `O=C(C(=O)N1CC=C(c2ccccc2)CC1)c1c[nH]c2ccccc12`, the inhibition was 5.82%.
For the compound `O=S(=O)(NCc1ccco1)c1ccc2ccccc2c1`, the inhibition was 10.5%.
Then `COC(=O)c1ccc(NC(=O)COc2ccc([N+](=O)[O-])cc2)cc1`, with -9.31%; and `Cc1ncsc1CCOC(=O)c1ccccc1`, with 4.41%.
For `CC(=O)Nc1ccc(NC(=O)COc2ccc([N+](=O)[O-])cc2)cc1` the value was -3.36%.
Then `Cc1ncsc1CCOC(=O)c1cccc([N+](=O)[O-])c1`, with 8.02% and -15.9%.
In the case of `O=C(Nc1ccc(Cl)c(S(=O)(=O)Nc2ccccc2Cl)c1)c1cccs1`, the inhibition is -2.32%.
Then `CC(C)(C)NCCOCCOc1ccccc1-c1ccccc1`, with 5.36%.
Then `N#Cc1ccccc1S(=O)(=O)N1CCN(C(=O)[C@H](Cc2ccccc2)NC(=O)c2ccco2)CC1`, with -9.05%.
For `C#CC[N+](C)(C)CCCCCCCCCC` the value was 6.64%; for `CCCCCC[N+](C)(C)CCSSCC[N+](C)(C)CCCCCC`, -17.5%.
With `CC(C)(C)c1ccc(S(=O)(=O)N2CCN(CC(O)COCC3CCCO3)CC2)cc1` (stereo not given), the inhibition is 7.79%.
Then `Cc1cc(/C=N/NC(N)=O)c(C)n1-c1ccc(F)cc1`, with 1.83%; and `Cc1cccc(C)c1-n1c(C)cc(/C=N/NC(N)=S)c1C`, with 51.5%; and `Nc1nc(N)c2nc(-c3ccccc3)c(N)nc2n1`, with 16.7%.
For `NSc1nc(N)c2nc(-c3ccccc3)c(-c3ccccc3)nc2n1` the value was 7.97%; for `COc1cccc(/C=N/NC(=O)CCCC(=O)Nc2ccc(Br)cc2)c1`, -7.05%.
Then `CCc1ccc(N2CC(C(=O)OCC(=O)Nc3ccc(C(C)=O)cc3)CC2=O)cc1` (stereo not given), with -5.19%; and `S=C1NC2=C(CCCC2)C2(CCCCC2)N1`, with -1.82%; and `CC(C)(C)NC(=O)NC(=O)CSc1ncccn1`, with 4.89%.
For `C=CCn1c(NCc2ccc3c(c2)OCO3)nc2ccccc21`, the inhibition is 1.97%.
For `O=C1OCc2nc3cc4c(cc3c(-c3ccc(F)cc3)c21)OCO4` the value was 3.09%; for `COc1ccccc1/C=C/C(=O)Nc1ccc(S(=O)(=O)Nc2cc(C)nc(C)n2)cc1`, 8.18%; for `Cc1cc(NS(=O)(=O)c2ccc(NC(=O)/C=C/c3ccccc3Cl)cc2)no1`, 40.1%.
In the case of `O=C(O)/C=C\C(=O)Nc1ccc(N2CCN(c3ccc(F)cc3)CC2)cc1`, the inhibition was 14%.
Consider `Cn1c(O)c(/C=C2\C=Nc3ccccc32)c(=O)n(C)c1=O`, for which the inhibition is 3.29%.
For `O=c1oc2ccccc2c(O)c1/C=N/c1ncccn1` the value was 4.28%.
Then `Cc1cc2cc(CNC(=S)Nc3ccc(OC(F)(F)F)cc3)ccc2n1C`, with -4.09%; and `O=S(=O)([N-]c1nc2ccccc2nc1-n1cc[n+](Cc2ccccc2)c1)c1ccccc1`, with 1.97%; and `CCCC[n+]1ccn(-c2nc3ccccc3nc2[N-]S(=O)(=O)c2ccccc2)c1`, with -13.6%.
Then `O=C(NCCc1ccc(Cl)cc1)C1CCC(CNc2nc(=S)[nH]c3ccccc23)CC1` (stereo not given), with 5.86%; and `O=C1OC(CCl)CN1Cc1c(Cl)cccc1Cl` (stereo not given), with -11.9%.
For the compound `Cc1nn(Cc2ccccc2Cl)c(C)c1C(=O)NCC(c1cccs1)N1CCOCC1` (stereo not given), the inhibition was 0.07%.
For `COc1ccc(C)cc1NC(=O)CCN1CCN(c2ccccc2)CC1`, the inhibition is 5.54%.
For `N=c1n(Cc2ccccc2)c2ccccc2n1CC(O)c1ccco1` (stereo not given) the value was -2.81%.
With `Cc1ccc(Cn2c(=N)n(CC(O)c3ccco3)c3ccccc32)cc1` (stereo not given), the inhibition is -10.2%.
Then `COc1ccc(C(=O)CC(c2ccccc2)S(=O)(=O)c2ccc(C)cc2)cc1` (stereo not given), with 11.8%; and `COc1ccc(C(CC(=O)c2ccccc2)S(=O)(=O)c2ccccc2)cc1` (stereo not given), with 21.9%.
For `O=[N+]([O-])c1cccc(/C=N/Nc2nc(C(Cl)(Cl)Cl)nc3ccccc23)c1` the value was 4.81%.
Then `COc1ccc(CN=C2NC(=O)CC(C(=O)Nc3ccc(Cl)cc3)S2)cc1` (stereo not given), with -3.21%; and `O=C(Nc1ccc(S(=O)(=O)Nc2nccc(C3Cc4ccccc4C(=O)O3)n2)cc1)c1ccccc1` (stereo not given), with 0.33%.
For `Cc1cc(C)c(NC(=O)CCCn2c(=O)oc3ccccc32)c(C)c1`, the inhibition is 0.61%.
As to `Cc1[nH][nH]c(=O)c1C(c1ccc(-c2cccc(C(=O)O)c2)o1)c1c(C)[nH][nH]c1=O`, the inhibition was 0.63%.
For `Cc1[nH][nH]c(=O)c1C(c1ccc(-c2cccc(Cl)c2)o1)c1c(C)[nH][nH]c1=O` the value was 4.79%.
